Reference: PubChem BioAssay (NCATS)
Values joined by “and” are separate entries in the source; they are usually repeats but may differ in a detail not shown here. Equal values may be shown once. Records with an inconclusive call do not appear. Active and inactive are the calls of the source. Unless noted, the call rests on the fitted dose curve; in most records, active means well fitted curve in the direction sought with a large enough effect; inconclusive means small, poorly fitted or top-dose-only effect, or another doubt; inactive means no such curve, though single readings can be large; an effect the other way counts as inactive or inconclusive.

Assays:
[1] = Cell Viability - SH-SY5Y (AID 544); details: SH-SY5Y neuroblastoma cell viability; viability change, negative = cytotoxic: at 92.2 µM (top of the series);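 further: cells exposed to compound for 40 hours; 0% = DMSO alone and -100% = 100 µM tamoxifen; nearly all actives have a fitted effect of over 55% in size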
Method in brief: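 Quantitative HTS in SH-SY5Y neuroblastoma cells, 40 hr treatment at 37 °C, ATP content by luciferase luminescence; AC50 from Hill fits.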

[2] = Cellular Toxicity (caspase-3) Hek293 (AID 664);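 further: cells exposed to compound for 16 h at 37 °C before readout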
Method in brief: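 Apoptosis readout: Caspase-Glo 3/7 signal in human HEK293 cells following 16-hour compound incubation. Responses scaled between DMSO baseline and 100 uM tamoxifen.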

[3] = MultiTox-Fluor Cytotoxicity Assay - LYMP1-001 - Dead Cells (AID 946);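 further: 0% = DMSO and 100% = tetraoctylammonium bromide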
Method in brief: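 AC50 from Hill fit of concentration-response; data normalized to DMSO (basal) and 15 uM tetraoctylammonium bromide (100%). LYMP1-001 lymphoblastoid cells, 2500/well, 16 hr compound at 37 C; dead-cell protease fluorescence, Ex/Em 485/520.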

[4] = MultiTox-Fluor Cytotoxicity Assay - LYMP1-001 - Live Cells (AID 947);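 further: 0% = DMSO only and full inhibition = tetraoctylammonium bromide control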
[5] = Cell Viability - LYMP1-003 - Assay at 40 hr (AID 964); further: on the % scale 0 is the no-effect control and ±100 the full control effect; nearly all actives have a fitted effect of over 60% in size
Method in brief: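 Acute toxicity is scored as a concentration-dependent loss of intracellular ATP in LYMP1-003 cells (2500/well, complete medium) after 40 hr at 37 C, measured by CellTiter-Glo luminescence; AC50 values derive from standard Hill modelling.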

[6] = Cell Viability - LYMP2-011 (AID 969);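 further: 0% = DMSO only and full inhibition = 92 µM tetraoctylammonium bromide; nearly all actives have a fitted effect of over 60% in size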
Method in brief: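 Cells seeded at 2500 per well rest 5 hr before compound addition, then incubate 24 hr at 37 C. CellTiter-Glo reagent is added for 30 min at room temperature before luminescence detection.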

[7] = Cell Viability - LYMP2-015 (AID 971);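 further: cells exposed to compound for 24 h; 0% = DMSO only and full effect = 92 µM tetraoctylammonium bromide; nearly all actives have a fitted effect of over 55% in size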
Method in brief: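 AC50 values reflect Hill-model fits of ATP-based luminescence (CellTiter-Glo) from a human lymphoblastoid line, 2500 cells/well, treated 24 hr at 37 C.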

[8] = Cell Viability - LYMP2-019 (AID 973);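 further: cells exposed to compound for 24 h at 37 °C; 0% = DMSO alone and full effect = 92 µM tetraoctylammonium bromide; nearly all actives have a fitted effect of over 55% in size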
Method in brief: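 AC50 values come from Hill-equation modelling of qHTS concentration-response curves, where viability is measured as luciferase-based ATP luminescence in the lymphoblastoid line after 24 hr compound exposure in complete culture medium.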

[9] = Cell Viability - LYMP2-014 (AID 983);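 further: cells exposed to compound for 24 h at 37 °C; plate controls were DMSO only for no effect and 92 µM tetraoctylammonium bromide for full effect; nearly all actives have a fitted effect of over 50% in size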
Method in brief: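 Quantitative HTS in lymphoblastoid cells: 24 hr compound exposure, then CellTiter-Glo ATP luminescence. Positive control was tetraoctylammonium bromide, 6.4pM to 92 uM.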

[10] = Cell Viability - LYMP2-016 (AID 984); further: on the % scale 0 is the no-effect control and ±100 the full control effect; nearly all actives have a fitted effect of over 55% in size
Method in brief: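 Human lymphoblastoid cells (LYMP2-016), 2500/well in complete medium, preincubated 5 hr at 37 C, then compound-treated 24 hr at 37 C. Intracellular ATP read by CellTiter-Glo luminescence after 30 min at room temperature; AC50 from Hill-equation concentration-response fits.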

[11] = Cell Viability - LYMP1-002 - Assay at 24 hr (AID 993); further: on the % scale 0 is the no-effect control and ±100 the full control effect
Method in brief: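 Viability was judged from intracellular ATP using a luciferase read-out, following a 24-hour compound incubation at 37 C of lymphoblastoid cells seeded at 2500 per well. Concentration-response data were fitted to the Hill equation for AC50.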

[12] = target: Vitamin D3 receptor (Homo sapiens) (UniProt P11473); assay: qHTS assay for small molecule agonists of vitamin D receptor signaling (AID 588543; calls by dose curve;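 further: 0% = DMSO basal and 100% = reference agonist control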)
Method in brief: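 GeneBLAzer VDR-UAS-bla HEK293T cells in 2% charcoal-stripped FBS medium were dosed with compound titrations for 16 h at 37 °C; CCF4 β-lactamase readout (405 nm ex, 460/530 nm em). EC50 and efficacy from Hill fits, normalized to 50 nM calcitriol (100%) and DMSO (0%).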

[13] = qHTS assay for small molecule agonists of retinoid X receptor alpha signaling (AID 588544); details: HEK293T RXRa-UAS-bla, beta-lactamase reporter, 18 h; 530 nm emission
[14] = target: Nuclear receptor subfamily 1 group I member 2 (Rattus norvegicus) (UniProt Q9R1A7); assay: qHTS assay for small molecule activators of the rat pregnane X receptor (rPXR) signaling pathway (AID 651751; call rule not given here; further: 0% is about no effect); details: rPXR reporter cells, luciferase (One-Glo), 24 h
[15] = qHTS assay for small molecule agonists of the antioxidant response element (ARE) signaling pathway (AID 651741; active means well fitted activation curve with a large enough effect in the signal ratio; the % refers to the signal ratio; further: potency means the concentration at half of the fitted maximal effect)
Method in brief: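 HepG2 ARE-bla reporter cells, 2,000/well; 5 h settle at 37 C/5% CO2; compound pin transfer (23 nL, DMSO); 16 h at 37 C; LiveBLAzer B/G FRET substrate, 2 h RT; fluorescence intensity read.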

AS120 = assay: qHTS profiling for inhibitors of Plasmodium falciparum proliferation (AID 504749);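 further: 0% = DMSO vehicle and full inhibition = artemisinin control; nearly all actives have a fitted effect of over 60% in size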; details: P. falciparum in erythrocytes, SYBR Green DNA, 72 h; series mostly up to 28.7 µM
Method in brief: (§1)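 SYBR Green fluorescence (ex 485 nm, em 535 nm) reports parasite DNA after 72 h compound exposure of infected red cells at 0.3% parasitemia, 2.5% hematocrit; signal normalized to 0.29 uM artemisinin and vehicle wells.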

ATS189 = assay: as above; details: P. falciparum in erythrocytes, SYBR Green DNA, 72 h; series mostly up to 28.7 µM
Method in brief: as §1

DFO2036 = assay: as above; details: P. falciparum in erythrocytes, SYBR Green DNA, 72 h; series mostly up to 28.7 µM
Method in brief: as §1

P94_40 = assay: as above; details: P. falciparum in erythrocytes, SYBR Green DNA, 72 h; series mostly up to 28.7 µM
Method in brief: as §1

TAB109 = assay: as above; details: P. falciparum in erythrocytes, SYBR Green DNA, 72 h; series mostly up to 12.8 µM
Method in brief: as §1

Chain of Nuclear receptor subfamily 1 group I member 2 (Rattus norvegicus) (Q9R1A7 whole entry, looked up): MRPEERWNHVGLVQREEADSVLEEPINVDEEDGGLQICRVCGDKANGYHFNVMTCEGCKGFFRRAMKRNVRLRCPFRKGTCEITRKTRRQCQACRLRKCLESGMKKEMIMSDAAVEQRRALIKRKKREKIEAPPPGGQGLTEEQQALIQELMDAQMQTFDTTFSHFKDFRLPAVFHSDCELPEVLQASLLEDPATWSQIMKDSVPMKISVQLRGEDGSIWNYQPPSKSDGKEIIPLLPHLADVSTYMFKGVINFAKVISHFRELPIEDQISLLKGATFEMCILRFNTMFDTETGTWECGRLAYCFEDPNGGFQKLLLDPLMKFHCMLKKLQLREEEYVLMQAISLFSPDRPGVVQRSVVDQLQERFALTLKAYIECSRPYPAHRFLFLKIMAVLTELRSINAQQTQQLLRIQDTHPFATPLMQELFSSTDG
Chain of Vitamin D3 receptor (Homo sapiens) (P11473 whole entry, looked up): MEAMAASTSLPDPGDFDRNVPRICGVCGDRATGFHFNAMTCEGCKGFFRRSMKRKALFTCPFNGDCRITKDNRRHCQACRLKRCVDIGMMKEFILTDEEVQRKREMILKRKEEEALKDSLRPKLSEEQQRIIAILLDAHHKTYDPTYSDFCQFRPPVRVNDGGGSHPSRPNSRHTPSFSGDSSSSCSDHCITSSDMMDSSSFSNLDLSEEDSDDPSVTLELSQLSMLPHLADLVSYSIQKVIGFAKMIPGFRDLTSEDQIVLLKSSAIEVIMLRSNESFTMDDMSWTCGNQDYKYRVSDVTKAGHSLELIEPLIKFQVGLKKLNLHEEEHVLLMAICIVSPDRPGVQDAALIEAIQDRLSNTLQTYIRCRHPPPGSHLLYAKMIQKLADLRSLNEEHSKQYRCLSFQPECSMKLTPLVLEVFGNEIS

C/C=C/c1ccc2c(c1)OCO2
-11.2%: max response [13]
inactive: Potency [1] | outcome [2] | Potency [3] | Potency [4] | Potency [5] | Potency [6] | Potency [7] | Potency [8] | Potency [9] | Potency [10] | Potency [11] | outcome [12] | max response [14] 0.551%

CNC(=O)O/N=C/C(C)(C)SC
active: Potency [15] 27.3 µM
inactive: Potency [1] | outcome [2] | Potency [3] | Potency [4] | Potency [5] | Potency [6] | Potency [7] | Potency [8] | Potency [9] | Potency [10] | Potency [11]
-12.4% and 19.1% and 1.84%: max response [13]

CC(C)c1c(CN(C)[C@@H](C)Cc2ccccc2)n(C)n(-c2ccccc2)c1=O
inactive: Potency (AS120) | Potency (ATS189) | Potency (DFO2036) | Potency (P94_40) | Potency (TAB109)

CN(C)C(=O)Oc1cc(OC(=O)N(C)C)cc([C@@H](O)CNC(C)(C)C)c1
inactive: Potency (AS120) | Potency (ATS189) | Potency (DFO2036) | Potency (P94_40) | Potency (TAB109)

C[N+]1(C)[C@@H]2CC[C@H]1CC(OC(=O)[C@@H](CO)c1ccccc1)C2 (stereo partly drawn)
inactive: Potency (AS120) | Potency (ATS189) | Potency (DFO2036) | Potency (P94_40) | Potency (TAB109)

CC[C@@]1(c2ccc(N)cc2)CCC(=O)NC1=O
inactive: Potency (AS120) | Potency (ATS189) | Potency (DFO2036) | Potency (P94_40) | Potency (TAB109)

C[C@@]12CCC(=O)C=C1C=C[C@H]1[C@H]3CC[C@](O)(CCC(=O)O)[C@]3(C)CC[C@@H]12
inactive: Potency (AS120) | Potency (ATS189) | Potency (DFO2036) | Potency (P94_40) | Potency (TAB109)

C[C@H](N)[C@@H](O)c1ccccc1
inactive: Potency (AS120) | Potency (ATS189) | Potency (DFO2036) | Potency (P94_40) | Potency (TAB109)

C[N+]1([O-])[C@@H]2CC(OC(=O)[C@@H](CO)c3ccccc3)C[C@@H]1[C@H]1O[C@H]12 (stereo partly drawn)
inactive: Potency (AS120) | Potency (ATS189) | Potency (DFO2036) | Potency (P94_40) | Potency (TAB109)

CC1=C2[C@@H]3OC(=O)[C@@H](C)[C@@H]3CC[C@]2(C)C=CC1=O
inactive: Potency (P94_40)
